The text below walks through data of the antibiotic and cytotoxicity screens of Wong et al. (2023).

Screen size: about 39,000 compounds; about 500 (1.3%) were called active. The sample as a whole holds a higher share of actives than the screen did.

The test system of this experiment is S. aureus RN4220. In words: growth inhibition call (relative growth <= 0.2). The note with it: 50 µM.
Consider `C[C@@H]1CN([C@H](C)CO)C(=O)c2cccc(NC(=O)C3CCCCC3)c2O[C@@H]1CN(C)C(=O)Nc1ccc(C(F)(F)F)cc1`, for which the growth inhibition call is “active”. Turning to `Cc1ccc(C)c(OCCCC(C)(C)C(=O)O)c1`, the growth inhibition call was “inactive”. Then `CC1(C)[C@H](C(=O)O)N2C(=O)C[C@H]2S1(=O)=O`, with “inactive”; and `COc1ccc(S(=O)(=O)Nc2ccc3c(c2)CC(=O)N([C@H](C)CO)C[C@H](C)[C@@H](CN(C)S(=O)(=O)c2cn(C)cn2)O3)cc1`, with “inactive”.

Consider `CN1CCN(c2cc3c(cc2F)c(=O)c(C(=O)O)cn3-c2ccc(F)cc2)CC1.Cl`, for which the growth inhibition call is “active”. Then `C[C@@H]1CN([C@@H](C)CO)C(=O)c2cccc(NS(C)(=O)=O)c2O[C@@H]1CN(C)C(=O)Nc1ccc(C(F)(F)F)cc1`, with “active”; and `O=C1NCC(=O)N2[C@@H]1C[C@@H](C(=O)O)[C@H]2c1ccc(O)cc1`, with “inactive”. Then `Cc1cc(C)n([C@@H](CC(=O)O)C(=O)O)n1`, with “inactive”. Then `O=C(C[C@@H]1C=C[C@@H](NC(=O)CN2CCOCC2)[C@@H](CO)O1)NCCc1ccncc1`, with “inactive”. Take `COc1ccc(C#Cc2ccc3c(c2)[C@]2(C(=O)N3)[C@H](c3ccc(O)cc3)N3[C@H](c4ccccc4)[C@H](c4ccccc4)OC(=O)[C@H]3[C@@H]2C(=O)O)cc1`: the growth inhibition call was “inactive”. Then `NNCCc1ccccc1.O=S(=O)(O)O`, with “inactive”. As to `C[C@@H]1CN([C@@H](C)CO)C(=O)c2cccc(NS(C)(=O)=O)c2O[C@H]1CN(C)C(=O)Nc1ccc(C(F)(F)F)cc1`, the growth inhibition call is “active”. Regarding `C[C@H](CO)N1C[C@H](C)[C@@H](CN(C)Cc2ccc(Oc3ccccc3)cc2)Oc2ccc(NS(=O)(=O)c3ccc(F)cc3)cc2C1=O`, the growth inhibition call is “inactive”. Then `C[C@H](CO)N1C[C@H](C)[C@H](CN(C)Cc2ccc(C(=O)Nc3ccccc3N)cc2)Oc2ccc(NC(=O)Cn3cnnn3)cc2C1=O`, with “inactive”; and `C[C@@H]1CN([C@@H](C)CO)C(=O)c2cc(C#Cc3ccccc3F)cnc2O[C@H]1CN(C)S(=O)(=O)c1ccccc1F`, with “inactive”; and `Cc1ccc(S(=O)(=O)N(C)C[C@H]2Oc3ccc(NS(=O)(=O)c4c(C)noc4C)cc3CC(=O)N([C@H](C)CO)C[C@H]2C)cc1`, with “inactive”.

Regarding `C[C@@H]1CN([C@@H](C)CO)C(=O)Cc2cc(NC(=O)NC3CCCCC3)ccc2O[C@H]1CN(C)S(C)(=O)=O`, the growth inhibition call was “inactive”. `CCC1OC(=O)C(C)C(OC2CC(C)(OC)C(O)C(C)O2)C(C)C(OC2OC(C)CC(N(C)C)C2O)C(C)(OC)CC(C)C(=O)C(C)C(O)C1(C)O` (stereo not given): the growth inhibition call was “active”.

Consider `CO[C@@]1(NC(=O)[C@@H](C(=O)O)c2ccc(O)cc2)C(=O)N2C(C(=O)O)=C(CSc3nnnn3C)CO[C@@H]21`, for which the growth inhibition call was “inactive”. Take `NC(=O)c1cc[n+](CC2=C(C(=O)O)N3C(=O)[C@@H](NC(=O)Cc4cccs4)[C@H]3SC2)cc1`: the growth inhibition call is “active”. As to `CO[C@H]1CN(C)C(=O)c2ccc(NS(C)(=O)=O)cc2OC[C@H](C)N(C(=O)c2ccc3c(c2)OCO3)C[C@@H]1C`, the growth inhibition call was “inactive”. Then `C[C@@H]1CN([C@H](C)CO)S(=O)(=O)c2ccc(C#Cc3ccccc3)cc2O[C@H]1CN(C)C(=O)CN(C)C`, with “inactive”.

As to `CN1C(=O)c2cc(NS(=O)(=O)c3ccc(F)cc3)ccc2OC[C@H]2O[C@H](CC(=O)NCC(F)(F)F)CC[C@H]21`, the growth inhibition call was “inactive”. Consider `CO[C@H](CN(C)C(=O)C1CCOCC1)[C@H](C)CN(C(=O)Nc1ccc(C(F)(F)F)cc1)[C@H](C)CO`, for which the growth inhibition call was “active”.

As to `CCn1cc(C(=O)O)c(=O)c2ccc(C)nc21`, the growth inhibition call is “inactive”. Take `O=C(O)CN(CC(=O)O)Cc1cc2c(-c3ccccc3C(=O)O)c3cc(CN(CC(=O)O)CC(=O)O)c(=O)cc-3oc2cc1O`: the growth inhibition call was “inactive”. Then `Cc1onc(-c2ccccc2)c1C(=O)NC1C(=O)N2C1SC(C)(C)C2C(=O)[O-].[Na+]` (stereo not given), with “active”; and `Cc1onc(-c2c(Cl)cccc2Cl)c1C(=O)NC1C(=O)N2C1SC(C)(C)C2C(=O)[O-].[Na+]` (stereo not given), with “active”.

On to `O=C1C=CC(=O)N1`, for which the growth inhibition call is “active”. As to `C/C=C\C1=C(C(=O)O)N2C(=O)[C@H](NC(=O)[C@@H](N)c3ccc(O)cc3)[C@@H]2SC1`, the growth inhibition call was “inactive”. Then `NC[C@H]1O[C@H](O[C@H]2[C@H](O[C@@H]3O[C@H](CO)[C@@H](O)[C@H]3O)[C@@H](O)[C@H](N)C[C@@H]2N)[C@H](N)[C@@H](O)[C@@H]1O`, with “inactive”.

Turning to `N=C(N=C(N)N)Nc1cc(-c2cccs2)n[nH]1`, the growth inhibition call is “inactive”. Then `C[C@@H]1CN([C@H](C)CO)C(=O)c2cccc(NC(=O)C3CC3)c2O[C@H]1CN(C)S(=O)(=O)c1ccc(F)cc1`, with “inactive”. As for `C[C@@H]1CN([C@H](C)CO)S(=O)(=O)c2ccc(C#CC(C)(C)O)cc2O[C@H]1CN(C)Cc1ccccc1`, the growth inhibition call was “inactive”. Then `Cc1noc(C)c1NC(=O)N(C)C[C@@H]1Oc2ccc(NC(=O)Nc3ccc(C(F)(F)F)cc3)cc2C(=O)N([C@H](C)CO)C[C@@H]1C`, with “inactive”. As to `COc1ccc(NC(=O)N(C)C[C@H]2Oc3c(NC(=O)CCCCCC(=O)Nc4ccccc4N)cccc3C(=O)N([C@H](C)CO)C[C@@H]2C)cc1`, the growth inhibition call is “inactive”. Turning to `CC1=C(C(=O)O)N2C(=O)C(NC(=O)C(N)C3=CCC=CC3)C2SC1` (stereo not given), the growth inhibition call was “inactive”. Turning to `COc1ccc(S(=O)(=O)Nc2ccc3c(c2)C(=O)N([C@H](C)CO)C[C@H](C)[C@@H](CN(C)C(=O)CCC(F)(F)F)OCCCC[C@@H](C)O3)cc1`, the growth inhibition call is “inactive”. Take `CN[C@@H]1[C@@H](O)[C@@H](O[C@@H]2[C@@H](O)[C@H](O[C@H]3OC(CN)=CC[C@H]3N)[C@@H](N)C[C@H]2N)OC[C@]1(C)O`: the growth inhibition call was “inactive”. On to `Cn1cnc(CCNC(=O)C[C@H]2CC[C@H]3[C@@H](COC[C@@H](O)CN3C(=O)Nc3ccc(C(F)(F)F)cc3)O2)c1`, for which the growth inhibition call was “active”. Regarding `Cc1ccc(S(=O)(=O)Nc2ccc3c(c2)C(=O)N([C@H](C)CO)C[C@@H](C)[C@@H](CN(C)C(=O)CCC(F)(F)F)OCCCC[C@H](C)O3)cc1`, the growth inhibition call was “inactive”.

Consider `Cc1cccc(S(=O)(=O)N2C[C@H](O)COC[C@@H]3O[C@@H](CC(=O)NCc4ccc5c(c4)OCO5)CC[C@H]32)c1`, for which the growth inhibition call was “inactive”. Then `CN1CCN(CC(=O)N2c3ccccc3C(=O)Nc3cccnc32)CC1.Cl.Cl`, with “inactive”; and `CC1OC(OC2C(Oc3cc(O)c4c(c3)OC(c3ccc(O)cc3)CC4=O)OC(CO)C(O)C2O)C(O)C(O)C1O` (stereo not given), with “inactive”; and `C[C@@H]1CN([C@@H](C)CO)C(=O)c2cc(NS(C)(=O)=O)ccc2O[C@@H](C)CCCCO[C@H]1CN(C)S(=O)(=O)c1cn(C)cn1`, with “inactive”. On to `O=C(CCCCCCC(=O)N/N=C/c1cc(I)cc(I)c1O)NO`, for which the growth inhibition call was “inactive”.

As to `N[C@@]1(C(=O)O)CO[C@H]2[C@H](C(=O)O)[C@H]21`, the growth inhibition call is “inactive”.

As to `CCCCCCCCCCCCC[N+](C)(C)Cc1ccccc1.O.[Cl-]`, the growth inhibition call was “inactive”. As for `CC[C@H]1OC(=O)C[C@@H](O)[C@H](C)[C@@H](O[C@@H]2O[C@H](C)[C@@H](O)[C@H](N(C)C)[C@H]2O)[C@@H](CCN2C[C@H](C)C[C@H](C)C2)C[C@@H](C)C(=O)/C=C/C(C)=C/[C@@H]1CO[C@@H]1O[C@H](C)[C@@H](O)[C@@H](OC)[C@H]1OC`, the growth inhibition call was “active”.

For the compound `C[C@@H]1CN([C@@H](C)CO)C(=O)c2cc(NC(=O)Nc3ccc4c(c3)OCO4)ccc2O[C@@H](C)CCCCO[C@@H]1CN(C)C(=O)C1CCCCC1`, the growth inhibition call was “inactive”. Then `COc1ccccc1CNC(=O)C[C@@H]1CC[C@H]2[C@@H](COC[C@@H](O)CN2C(=O)Nc2ccc(Cl)cc2)O1`, with “inactive”; and `Cc1noc(C)c1S(=O)(=O)Nc1ccc2c(c1)C(=O)N([C@@H](C)CO)C[C@@H](C)[C@@H](CN(C)S(C)(=O)=O)OCCCC[C@@H](C)O2`, with “inactive”. Then `CO[C@H]1CN(C)C(=O)c2cc(NC(=O)Nc3ccccc3)ccc2OC[C@H](C)N(C(=O)CN(C)C)C[C@@H]1C`, with “inactive”.

As to `C[C@@H]1CN([C@@H](C)CO)C(=O)c2cc(NS(C)(=O)=O)ccc2O[C@H]1CN(C)C(=O)Nc1ccccc1`, the growth inhibition call was “inactive”. As to `C[C@H](CO)N1C[C@H](C)[C@@H](CN(C)C(=O)c2ccccc2)OCCCC[C@H](C)Oc2ccc(NC(=O)Nc3ccc4c(c3)OCO4)cc2C1=O`, the growth inhibition call is “inactive”. Then `C=C(NC(=O)C(=C)NC(=O)c1csc(C2=N[C@@H]3c4csc(n4)[C@@H]4NC(=O)c5csc(n5)[C@H](C(C)(O)[C@@H](C)O)NC(=O)[C@H]5CSC(=N5)/C(=C/C)NC(=O)[C@H]([C@@H](C)O)NC(=O)c5csc(n5)[C@]3(CC2)NC(=O)[C@@H](C)NC(=O)C(=C)NC(=O)[C@@H](C)NC(=O)[C@@H]([C@H](C)CC)N[C@H]2C=Cc3c([C@@H](C)O)cc(nc3[C@@H]2O)C(=O)O[C@H]4C)n1)C(N)=O` (stereo not given in full), with “inactive”; and `CO[C@@H]1CC[C@@H]2[C@H]1OCCN2C(=O)N(C)C`, with “inactive”. Then `Cc1ccc(S(=O)(=O)N(C)C[C@H]2Oc3c(NC(=O)Nc4ccc(C(F)(F)F)cc4)cccc3C(=O)N([C@H](C)CO)C[C@H]2C)cc1`, with “inactive”; and `C[C@H]1CCCCO[C@@H](CN(C)Cc2ccc3c(c2)OCO3)[C@@H](C)CN([C@@H](C)CO)C(=O)c2cc(NC(=O)CCC(F)(F)F)ccc2O1`, with “inactive”. `C[C@@H]1CCCCO[C@@H](CN(C)Cc2ccc(C(=O)O)cc2)[C@@H](C)CN([C@H](C)CO)C(=O)c2cc(NS(=O)(=O)c3ccc(Cl)cc3)ccc2O1`: the growth inhibition call is “inactive”. Then `C[C@@H]1CN([C@H](C)CO)C(=O)c2cc(NS(=O)(=O)c3cn(C)cn3)ccc2O[C@@H](C)CCCCO[C@H]1CN(C)C(=O)Nc1ccc(C(F)(F)F)cc1`, with “inactive”; and `C[C@@H]1CCCCO[C@@H](CN(C)C(=O)CCC(F)(F)F)[C@@H](C)CN([C@H](C)CO)C(=O)c2cc(NC(=O)NC3CCCCC3)ccc2O1`, with “inactive”; and `C[C@@H]1CN([C@H](C)CO)C(=O)c2cccc(NS(C)(=O)=O)c2O[C@@H]1CN(C)C(=O)Nc1ccc(C(F)(F)F)cc1`, with “active”. As for `CCN(CC)c1ccc(N2CC=C[C@@]34O[C@@H]5C=CCCOC(=O)[C@@H]5[C@H]3C(=O)N([C@@H](C)CO)[C@@H]4C2=O)cc1`, the growth inhibition call was “inactive”. Then `Cc1occc1CN`, with “inactive”.
